Assay results published in the supplement of paper PMC6555819.

Assays:
Experiment in all cases: PBM binding z-score (relative to random genomic background probes); higher = stronger binding; sequences stand for … in GC…GCGATTGACAGCGTAGAATGAAGG
[1] = system: PPARg:RXRa DBDmut IVT, anti-RXR (DBD mutation: RXRa K156A/R161A, NR concentration 270 nM, RXRa partner concentration 90 nM)
Procedure, shortened: (§1)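 On custom Agilent 4×180K arrays, double-stranded probes with 34-nt variable regions carried direct-repeat seeds, single-nucleotide variants, half-site ablations or random human genomic background. Ligand-free nuclear receptor dimers were applied for 1 h, and binding was read with antibodies against each partner (one per run). Binding z-scores come from regression-normalized fluorescence, with the random background probes as reference.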

[2] = system: PPARg:RXRa IVT, anti-PPARg (NR concentration 270 nM, RXRa partner concentration 90 nM)
Procedure, shortened: as §1

[3] = system: PPARg DBDmut:RXRa IVT, anti-PPARg (DBD mutation: PPARg1 K132A/R137A, NR concentration 270 nM, RXRa partner concentration 90 nM)
Procedure, shortened: as §1

[4] = system: PPARg DBDmut IVT, anti-PPARg (DBD mutation: PPARg1 K132A/R137A, NR concentration 270 nM)
Procedure, shortened: as §1

[5] = system: PPARg homodimer (NR concentration 180 nM)
Procedure, shortened: as §1

[6] = system: PXR:RXRa (NR concentration 270 nM, RXRa partner concentration 90 nM)
Procedure, shortened: as §1

[7] = system: PXR homodimer (NR concentration 270 nM)
Procedure, shortened: as §1

[8] = system: RARa homodimer (NR concentration 270 nM)
Procedure, shortened: as §1

[9] = system: RARb:RXRa (NR concentration 270 nM, RXRa partner concentration 90 nM)
Procedure, shortened: as §1

[10] = system: RARb homodimer (NR concentration 270 nM)
Procedure, shortened: as §1

[11] = system: RARg:RXRa (NR concentration 270 nM, RXRa partner concentration 90 nM)
Procedure, shortened: as §1

[12] = system: RARg homodimer (NR concentration 270 nM)
Procedure, shortened: as §1

[13] = system: RXRa DBDmut IVT, anti-RXR (DBD mutation: RXRa K156A/R161A, NR concentration 90 nM)
Procedure, shortened: as §1

[14] = system: RXRa homodimer (NR concentration 180 nM)
Procedure, shortened: as §1

[15] = system: THRa:RXRa (NR concentration 90 nM, RXRa partner concentration 90 nM)
Procedure, shortened: as §1

[16] = system: THRa homodimer (NR concentration 90 nM)
Procedure, shortened: as §1

[17] = system: VDR homodimer (NR concentration 270 nM)
Procedure, shortened: as §1

[18] = system: VDR:RXRa (NR concentration 270 nM, RXRa partner concentration 90 nM)
Procedure, shortened: as §1

| Sequence | PBM binding z-score [1] | PBM binding z-score [2] | PBM binding z-score [3] | PBM binding z-score [4] | PBM binding z-score [5] | PBM binding z-score [6] | PBM binding z-score [7] | PBM binding z-score [8] | PBM binding z-score [9] | PBM binding z-score [10] | PBM binding z-score [11] | PBM binding z-score [12] | PBM binding z-score [13] | PBM binding z-score [14] | PBM binding z-score [15] | PBM binding z-score [16] | PBM binding z-score [17] | PBM binding z-score [18] |
| --- | --- | --- | --- | --- | --- | --- | --- | --- | --- | --- | --- | --- | --- | --- | --- | --- | --- | --- |
| TTACAAAGGTGAGCTGAGGTCGTTGATCCAACTC | 1.9 | 2.58 | 0.303 | -0.224 | 1.41 | 6.04 | 0.268 | -0.325 | 3.23 | 2.56 | 2.97 | 2.69 | 0.365 | 2.51 | 4.84 | 1.73 | 2.57 |  |
| TAGCCTAGGTCATTCAGGGGCCAGAATAGAAAGC | 1.69 | 2.95 | -0.139 | 0.318 | 1.44 | 2.48 | 0.043 | -0.355 | 4 | 3.56 | 5.97 | 4.58 | 2.09 | 3.18 | 3.54 | 0.459 | 1.19 |  |
| CGGCCAAGGTCAAAGGTCAGTGAAGAGATGACGG | 3.94 | 5.66 | 0.246 | -0.114 | 7.63 | 7.3 | 1.98 | 4.91 | 6.06 | 5.37 | 9.05 | 8.47 | 3.57 |  | 4.99 | 2.52 | 3.31 |  |
| CGTCCAAGGTCAGTGAGGTCAGTGAATGCCGAGT | 3.14 | 3.83 | -0.101 | -0.804 | 3.15 | 5.76 | 11.8 | 0.545 | 5.51 | 5.33 | 5.76 | 6.56 | 3.28 | 4.61 |  | 4.36 | 5.33 |  |
| ATATGTAGGTAACATCCGGGTCATTCAGGCTATG | 6.71 | 7.04 | 2.61 | 1.59 | 1.75 | 3.14 | 2.16 | 0.771 | 1.66 | 2.68 | 2.39 | 1.58 | 0.786 | 2.49 | 3.62 | 2.74 | 2.52 |  |
| CGTCCAAGGTCATAAGAGGTCAGTGAAGACAGAT | 3.48 | 4.2 | 2.03 | -0.112 | 7.68 | 7.11 | 7.52 | 4 | 5.47 | 5.16 | 7.1 | 7.88 | 4.16 | 7.05 | 5.23 | 3.25 | 5.57 |  |
| ACTAACAGGCCAAGGGTCACTCAAGATTAGTCCG | 0.923 | 3.21 | 0.489 | -0.189 | 3.04 | 3.56 | 0.163 | 1.2 | 3.57 | 4.08 | 4.46 | 4.16 | 1.23 | 4.7 | 2.9 | 0.619 | 1.46 |  |
| TAGCCTAGGTCATGGGCCAGTTTACCACGCGAAC | 1.76 | 3.27 | -0.261 | -0.602 | 1.68 | 2.12 | -0.368 | -0.379 | 3.82 | 3.04 | 4.68 | 4.8 | 0.567 | 4 | 3.22 | 1.42 | 0.669 |  |
| TCTAGTTGGTTACGGAGGTCACACACGACGGGTA | 1.85 | 2.98 | 1.22 | 0.724 | 3.22 | 4.22 | 1.44 | 2.34 | 3.25 | 3.79 | 4.2 | 3.66 | 1.12 | 4.33 | 3.52 | 2.49 | 3.21 |  |
| TATACAGGGTCAAAGGGCAGAGTACGAATGTCGA | 2.92 | 5.52 | 3.49 | 2.57 | 2.97 | 5.21 | 1.62 | 1.6 | 4.84 | 4.22 | 6.33 | 5.48 | 3.14 |  | 3.98 | 1.48 | 3.82 | 5.43 |
| CGTCCAAGGTCATAGGAGGTCACTGAAGACAGAT | 3.85 | 5.27 | 1.24 | 1.12 | 5.21 | 7.29 | 6.78 | 3.25 | 5.39 | 5.4 | 7.13 | 7.45 | 4.05 | 7.22 | 5.37 | 3.68 | 5.28 |  |
| CCTTACGGGTCACGGGGTTATAGCACGACGAGCG | 3.39 | 5.93 | 4.69 | 3.61 | 8.52 | 5.66 | 0.491 | 2.14 | 4.72 | 3.7 | 6.74 | 5.54 | 1.77 |  | 4 | 0.91 | 2.44 |  |
| CGTCCAAGGTCAATGCTAGGTCACTGAAAGCATT | 3.52 | 4.42 | 0.503 | 0.266 | 8.59 | 5.45 | 2.08 | 2.19 | 5.33 | 5.18 | 7.94 | 6.93 | 3.59 | 5.56 |  | 3.87 | 3.43 |  |
| TTACCAAGGTGAAAGGTCATTGATGCACGCCTTG | 2.98 | 6.12 | 1.63 | 2.28 | 5.67 | 6.35 | 2.25 | 2.09 | 4.86 | 4.75 | 6.91 | 5.06 | 1.85 |  | 4.42 | 1.64 | 3.32 |  |
| TTACAAAGGTGAAAGGTCGTTGATGCACGCCTTG | 3.36 | 5.57 | 1.51 | 1.12 | 2.94 | 5.11 | 0.77 | 0.833 | 4.25 | 3.48 | 5.85 | 3.31 | 1.05 | 7.68 | 3.11 | 0.398 | 1.64 |  |
| CGAACGAGGTCAGAACAGGACAGTGAAGGATGAT | 3.38 | 4.26 | 0.826 | 0.461 | 1.39 | 3.87 | 0.676 | 0.667 | 4.4 | 3.19 | 4.63 | 4.76 | 3 | 4.37 |  | 1.37 | 2.1 |  |
| CGTCCAAGGTCAAGCTCAGTGAAAGAGACTCGAA | 3.71 | 3.76 | 0.736 | 0.448 | 3.54 | 3.92 | 0.3 | 0.572 | 5.27 | 3.96 | 6.43 | 6.63 | 3.51 | 6.22 | 3.76 | 2.32 | 2.03 |  |
